The text below walks through data of PubChem BioAssay (Tox21).

Each structure is given as a SMILES string. Results filed as inconclusive are left out. Values without a mark were called inactive. Active and inactive are the calls of the source. Calls follow the shape of the dose curve; as a rule, active = well fitted activation curve with a large enough effect in the repeat runs; inconclusive = weak or mixed curves, or effect the other way; inactive = no such curve, though single readings can be large or run the other way.
% is scaled to controls: 0 for no effect and ±100 for the full control effect; potency is read from the fitted curve at half-maximal effect.

This experiment can be described thus: qHTS assay to identify small molecule agonists of the estrogen related receptor signaling pathway with the pleiotropic PPARgamma coactivator (PGC) from Tox21 10K library (AID 1224842). Also: nearly all actives have a fitted effect of over 15% in size. The following applies: PGC/ERR reporter cell line, luciferase ONE-Glo, 18 h; series mostly up to 92.4 µM; activation: at the top concentration. From the text: National Center for Advancing Translational Sciences [NCATS] NIH Chemical Genomics Center [NCGC] U.S. Environmental Protection Agency [EPA] National Institutes of Environmental Health Sciences [NIEHS] National Toxicology Program [NTP] Assay overview: Estrogen related receptors (ERRs), the first orphan nuclear receptors discovered, play an important role in the control of cellular energy metabolism. ERRs are required for high-energy production in response to the environmental challenges. The pleiotropic PPARgamma coactivator (PGC) is a major partner of ERR and a key regulator in energy homeostasis. Together they have been implicated in the etiology of metabolic disorders such as Type 2 diabetes and metabolic syndrome. ERR-alpha was also identified as an adverse marker for breast cancer progression; ERR-alpha-positive tumors have a poor prognosis. To screen and to identify environmental compounds that perturb the PGC/ERR signaling pathways could provide valuable information for potential therapeutic or preventive measures in the treatment of metabolic disease. For identifying PGC/ERR agonists, PGC/ERR cell line (provided by NTP) has been used to screen Tox21 10K library.
Assay Protocol Summary: The PGC/ERR cells were dispensed at 2,000 cells/5 ul/well in 1536-well white plates using a Multidrop dispenser. After the assay plates were incubated at a 37 C/5% CO2 incubator for 6 hours, 23 nL of compounds dissolved in DMSO, positive and negative controls or DMSO only was transferred to the assay plate by a pin tool. The plates were incubated at 37 C for 18 hours. 4 ul/well of One-Glo reagent was added into the assay plates using a Flying Reagent Dispenser. After 30-minute incubation at room temperature, the luminescence intensity in the plates was measured using a ViewLux plate reader.
In the case of `O=C(Nc1ccccc1SSc1ccccc1NC(=O)c1ccccc1)c1ccccc1`, the Potency result was “inactive”.
On to `C=CC(=O)OCCCCCCOC(=O)C=C`, for which the Potency is 21.7 µM (active).
For `CCOC(=O)C(C)C(C)=O` (stereo not given), the “activation” value was -0.373%.
As to `Cc1cc(C2(c3cc(C)c(O)cc3C)OS(=O)(=O)c3ccccc32)c(C)cc1O`, the Potency result is “inactive”.
With `COC(c1ccccc1)(c1ccccc1)[C@H](Oc1nc(C)cc(C)n1)C(=O)O`, the “activation” value was 1.35% [at 42.5 µM].
Take `Cc1ccc(S(=O)(=O)Oc2ccc(N=Nc3ccc(-c4ccc(N=Nc5c(O)ccc6cc(S(=O)(=O)O)cc(S(=O)(=O)O)c56)c(C)c4)cc3C)cc2)cc1`: the Potency result was “inactive”.
Regarding `C=CS(=O)(=O)O`, the “activation” value was -0.764%.
Same read-out and setting: for `NC(N)=NC(=O)Cc1c(Cl)cccc1Cl` the value was -0.401% [at 42.5 µM].
With `OCC(CO)N[C@H]1C[C@](O)(CO)[C@@H](O)[C@H](O)[C@H]1O`, the “activation” value was 0.529% [at 42.5 µM].
For the compound `COc1ccc(COC(C)=O)cc1`, the Potency entry was “inactive”.
Take `Oc1c(Cl)cc(Cl)cc1Sc1cc(Cl)cc(Cl)c1O`: the Potency entry was “inactive”.
Turning to `Nc1cc(Cl)c(-c2cc(Cl)c(N)cc2Cl)cc1Cl`, the Potency entry is “inactive”.
In the case of `CCCCCCC(O)CCCCCCCCCCC(=O)O` (stereo not given), the Potency result was “inactive”.
Turning to `CC(C)(c1ccccc1)c1ccc(Nc2ccc(C(C)(C)c3ccccc3)cc2)cc1`, the “activation” value was -10.1%.
With `CN1C(=O)c2ccc([N+](=O)[O-])cc2C1=O`, the “activation” value is 2.59%.
Regarding `c1cnc2cc3c(cc2n1)C1CNCC3C1`, the “activation” value was -3.54% [at 42.5 µM].
Consider `OCCN1CCNCC1`, for which the Potency result was “inactive”.
For the compound `CCN1CCCC1CNC(=O)c1cc(S(=O)(=O)CC)c(N)cc1OC` (stereo not given), the “activation” value is 3.31% [at 42.5 µM].
With `CCCCC/C=C/CC1CC(=O)OC1=O` (stereo not given), the “activation” value is 1.56%.
Consider `CC[C@]1(O)C[C@@H]2CN(CCc3c([nH]c4ccccc34)[C@@](C(=O)OC)(c3cc4c(cc3OC)N(C)[C@H]3[C@@](O)(C(=O)OC)[C@H](OC(C)=O)[C@]5(CC)C=CCN6CC[C@]43[C@@H]65)C2)C1`, for which the “activation” value was -5.86% [at 42.5 µM].
Take `CCCCN(CCO)CCCC`: the “activation” value is 3.92%.
For `CN(C)c1ccc(C(=C2C=CC(=[N+](C)C)C=C2)c2ccccc2)cc1`, the Potency entry was “inactive”.
Take `CC(C)(C)c1ccccc1`: the “activation” value was -1.26%.
`CCOc1ccc2c(c1)C(C)=CC(C)(C)N2`: the Potency result is “inactive”.
For the compound `C=C(C)C1CC=C(C)C(OC(C)=O)C1` (stereo not given), the Potency result was “inactive”.
On the same count and under the same terms, for `CCn1c2ccccc2c2cc(N)ccc21` the value was “inactive”; for `COc1ccc(CCN2CCC(Nc3nc4ccccc4n3Cc3ccc(F)cc3)CC2)cc1`, “inactive”.
For the compound `CC[C@@H](N)CO`, the “activation” value is 0.0408%.
For the compound `O=S(=O)(O)c1ccc2nc(-c3ccccc3)[nH]c2c1`, the Potency result is “inactive”.
`O=C(O)c1cc(Cl)cc(Cl)c1`: the “activation” value was -3.16%.
For the compound `O=C1CC2(CCCC2)CC(=O)N1CCCCN1CCN(c2ncccn2)CC1`, the Potency result is “inactive”.
On to `O=C(O)CCc1ccccc1`, for which the “activation” value was 0.613%.
For the compound `NC(N)=Nc1nc(CSCC/C(N)=N/S(N)(=O)=O)cs1`, the Potency entry is “inactive”.
With `Nc1ccc(O)cc1`, the “activation” value is -20.8%.
Regarding `CC1=CC(=O)c2ccccc2C1=O`, the Potency result was “inactive”.
In the case of `CCn1cc(C(=O)O)c(=O)c2cc(F)c(N3CCNC(C)C3)c(F)c21` (stereo not given), the “activation” value is 0.758% [at 42.5 µM].
Turning to `CC(C)(C)NCC(O)COc1ccccc1OCC1CCCO1` (stereo not given), the “activation” value was -4.44% [at 42.5 µM].
As to `COC(=O)[C@H]1[C@H]2C[C@@H]3c4[nH]c5cc(OC)ccc5c4CCN3C[C@H]2C[C@@H](OC(=O)c2cc(OC)c(OC)c(OC)c2)[C@@H]1OC`, the Potency result is “inactive”.
Regarding `CC(C(O)c1ccc(O)cc1)N1CCC(Cc2ccccc2)CC1` (stereo not given), the “activation” value is 0.0119% [at 42.5 µM].
As to `CCN(CC)C(=O)Nc1ccc(OCC(O)CNC(C)(C)C)c(C(C)=O)c1` (stereo not given), the “activation” value was -0.0255% [at 42.5 µM].
